Targets with a hit are over-represented here; the source holds about 8,800 in all. About 0.5% of all pairs of compound and target were hits. A number with no mark means an inactive call.

Sequence of UniProt Q9Y4H2 (Q9Y4H2 whole entry, looked up): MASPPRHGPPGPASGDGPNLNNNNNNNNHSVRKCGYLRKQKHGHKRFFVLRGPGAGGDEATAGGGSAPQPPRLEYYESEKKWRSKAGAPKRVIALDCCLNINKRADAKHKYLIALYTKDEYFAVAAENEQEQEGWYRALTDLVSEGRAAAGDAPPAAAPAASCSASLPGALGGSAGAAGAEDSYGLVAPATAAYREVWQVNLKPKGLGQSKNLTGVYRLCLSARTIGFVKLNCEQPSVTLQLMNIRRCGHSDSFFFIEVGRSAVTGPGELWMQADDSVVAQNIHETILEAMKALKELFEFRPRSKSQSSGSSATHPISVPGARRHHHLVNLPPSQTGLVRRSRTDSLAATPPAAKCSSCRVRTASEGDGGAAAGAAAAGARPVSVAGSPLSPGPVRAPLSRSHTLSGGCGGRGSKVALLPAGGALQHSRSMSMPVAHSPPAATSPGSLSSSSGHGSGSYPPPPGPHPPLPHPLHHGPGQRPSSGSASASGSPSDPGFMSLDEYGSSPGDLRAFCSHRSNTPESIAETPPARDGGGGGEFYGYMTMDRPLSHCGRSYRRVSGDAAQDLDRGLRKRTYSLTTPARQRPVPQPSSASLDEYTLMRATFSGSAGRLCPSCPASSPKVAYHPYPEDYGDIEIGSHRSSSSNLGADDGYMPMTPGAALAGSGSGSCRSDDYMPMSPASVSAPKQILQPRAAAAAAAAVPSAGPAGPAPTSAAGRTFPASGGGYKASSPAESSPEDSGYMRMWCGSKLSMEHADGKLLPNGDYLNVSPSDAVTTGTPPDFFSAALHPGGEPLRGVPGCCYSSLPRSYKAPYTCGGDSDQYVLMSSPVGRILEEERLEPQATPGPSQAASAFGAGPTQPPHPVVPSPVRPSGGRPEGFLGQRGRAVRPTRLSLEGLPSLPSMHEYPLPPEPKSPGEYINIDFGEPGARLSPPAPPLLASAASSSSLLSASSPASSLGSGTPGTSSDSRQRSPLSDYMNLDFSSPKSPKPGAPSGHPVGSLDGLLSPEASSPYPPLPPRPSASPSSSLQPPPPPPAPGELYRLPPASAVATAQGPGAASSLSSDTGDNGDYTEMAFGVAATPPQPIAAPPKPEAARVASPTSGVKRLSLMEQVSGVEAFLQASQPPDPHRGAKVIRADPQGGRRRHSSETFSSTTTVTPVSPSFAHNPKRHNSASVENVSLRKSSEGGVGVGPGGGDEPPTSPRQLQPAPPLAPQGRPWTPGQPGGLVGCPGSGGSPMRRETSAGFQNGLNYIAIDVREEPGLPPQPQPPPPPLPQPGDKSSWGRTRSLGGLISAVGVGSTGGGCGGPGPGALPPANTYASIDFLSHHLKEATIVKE
Sequence of UniProt P23677 (P23677 whole entry, looked up): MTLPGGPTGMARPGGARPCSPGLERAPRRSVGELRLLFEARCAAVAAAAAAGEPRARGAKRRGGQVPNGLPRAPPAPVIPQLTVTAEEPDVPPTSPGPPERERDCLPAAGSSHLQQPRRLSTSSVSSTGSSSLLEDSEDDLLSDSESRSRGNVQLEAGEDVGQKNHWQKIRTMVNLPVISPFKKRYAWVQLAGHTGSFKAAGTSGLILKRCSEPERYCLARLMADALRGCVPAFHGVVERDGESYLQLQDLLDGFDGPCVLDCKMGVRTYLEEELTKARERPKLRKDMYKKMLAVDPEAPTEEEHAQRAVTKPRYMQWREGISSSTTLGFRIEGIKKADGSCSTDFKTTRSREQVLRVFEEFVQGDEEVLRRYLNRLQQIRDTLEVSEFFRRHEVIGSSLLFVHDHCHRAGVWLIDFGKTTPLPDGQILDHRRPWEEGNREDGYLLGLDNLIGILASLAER
Sequence of UniProt Q96A47 (Q96A47 whole entry, looked up): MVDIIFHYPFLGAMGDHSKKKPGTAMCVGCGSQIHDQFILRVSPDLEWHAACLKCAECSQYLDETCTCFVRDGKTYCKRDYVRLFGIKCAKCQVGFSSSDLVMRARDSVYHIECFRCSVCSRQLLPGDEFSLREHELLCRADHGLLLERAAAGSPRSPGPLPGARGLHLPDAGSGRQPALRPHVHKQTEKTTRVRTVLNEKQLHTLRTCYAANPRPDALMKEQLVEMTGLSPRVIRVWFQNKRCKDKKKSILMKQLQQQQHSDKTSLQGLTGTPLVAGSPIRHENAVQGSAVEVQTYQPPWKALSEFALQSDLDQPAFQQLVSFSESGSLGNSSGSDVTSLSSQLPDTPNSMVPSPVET
Sequence of UniProt Q1KMD3 (Q1KMD3 whole entry, looked up): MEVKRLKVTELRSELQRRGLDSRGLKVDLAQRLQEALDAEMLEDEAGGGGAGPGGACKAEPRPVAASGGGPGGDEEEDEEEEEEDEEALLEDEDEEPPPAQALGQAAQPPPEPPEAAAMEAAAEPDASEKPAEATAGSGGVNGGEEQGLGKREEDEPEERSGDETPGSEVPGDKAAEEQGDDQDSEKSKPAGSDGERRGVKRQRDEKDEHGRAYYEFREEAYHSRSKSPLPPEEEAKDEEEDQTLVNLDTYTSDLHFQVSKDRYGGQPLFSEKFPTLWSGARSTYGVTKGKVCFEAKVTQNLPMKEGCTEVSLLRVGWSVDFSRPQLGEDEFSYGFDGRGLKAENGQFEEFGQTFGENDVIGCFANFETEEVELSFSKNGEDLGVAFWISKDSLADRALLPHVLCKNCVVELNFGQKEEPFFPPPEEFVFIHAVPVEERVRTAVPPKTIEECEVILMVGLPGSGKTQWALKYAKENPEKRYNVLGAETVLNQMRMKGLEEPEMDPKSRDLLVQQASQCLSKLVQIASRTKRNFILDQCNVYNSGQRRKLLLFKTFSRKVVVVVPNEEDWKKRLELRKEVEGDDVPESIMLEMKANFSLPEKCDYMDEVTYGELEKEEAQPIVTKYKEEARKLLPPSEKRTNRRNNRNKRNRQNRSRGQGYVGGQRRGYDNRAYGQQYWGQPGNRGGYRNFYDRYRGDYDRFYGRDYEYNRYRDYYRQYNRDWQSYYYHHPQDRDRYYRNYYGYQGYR
Sequence of UniProt Q8TF64 (Q8TF64 whole entry, looked up): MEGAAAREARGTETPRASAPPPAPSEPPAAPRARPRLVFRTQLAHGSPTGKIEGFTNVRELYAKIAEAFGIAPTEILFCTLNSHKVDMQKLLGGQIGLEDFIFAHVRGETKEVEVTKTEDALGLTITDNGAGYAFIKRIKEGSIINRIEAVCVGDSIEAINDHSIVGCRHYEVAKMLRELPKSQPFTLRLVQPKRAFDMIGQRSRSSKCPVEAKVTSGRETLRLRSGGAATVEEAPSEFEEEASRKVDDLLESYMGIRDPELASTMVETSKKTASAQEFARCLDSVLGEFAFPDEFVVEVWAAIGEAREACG
Sequence of UniProt Q92769 (Q92769 whole entry, looked up): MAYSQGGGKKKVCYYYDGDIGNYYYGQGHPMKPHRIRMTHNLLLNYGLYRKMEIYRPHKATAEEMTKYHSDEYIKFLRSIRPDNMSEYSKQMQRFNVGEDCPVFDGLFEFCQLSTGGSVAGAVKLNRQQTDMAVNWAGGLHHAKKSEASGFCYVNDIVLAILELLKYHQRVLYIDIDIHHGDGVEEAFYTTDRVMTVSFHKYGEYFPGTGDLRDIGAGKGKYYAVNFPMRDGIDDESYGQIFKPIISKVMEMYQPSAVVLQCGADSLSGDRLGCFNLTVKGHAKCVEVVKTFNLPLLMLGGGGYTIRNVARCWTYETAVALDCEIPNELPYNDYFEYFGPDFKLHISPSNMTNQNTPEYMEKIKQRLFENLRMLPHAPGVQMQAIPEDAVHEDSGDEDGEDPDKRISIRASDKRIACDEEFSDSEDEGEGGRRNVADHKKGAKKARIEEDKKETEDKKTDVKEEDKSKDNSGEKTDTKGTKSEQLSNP
Sequence of UniProt P22692 (P22692 whole entry, looked up): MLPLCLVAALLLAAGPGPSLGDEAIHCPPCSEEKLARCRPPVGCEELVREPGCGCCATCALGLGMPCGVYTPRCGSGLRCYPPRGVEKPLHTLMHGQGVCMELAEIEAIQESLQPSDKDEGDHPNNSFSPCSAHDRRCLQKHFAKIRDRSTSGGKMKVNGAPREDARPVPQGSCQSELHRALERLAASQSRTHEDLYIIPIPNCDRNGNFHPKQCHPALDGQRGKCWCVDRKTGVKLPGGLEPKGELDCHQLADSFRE
Sequence of UniProt P49841 (P49841 whole entry, looked up): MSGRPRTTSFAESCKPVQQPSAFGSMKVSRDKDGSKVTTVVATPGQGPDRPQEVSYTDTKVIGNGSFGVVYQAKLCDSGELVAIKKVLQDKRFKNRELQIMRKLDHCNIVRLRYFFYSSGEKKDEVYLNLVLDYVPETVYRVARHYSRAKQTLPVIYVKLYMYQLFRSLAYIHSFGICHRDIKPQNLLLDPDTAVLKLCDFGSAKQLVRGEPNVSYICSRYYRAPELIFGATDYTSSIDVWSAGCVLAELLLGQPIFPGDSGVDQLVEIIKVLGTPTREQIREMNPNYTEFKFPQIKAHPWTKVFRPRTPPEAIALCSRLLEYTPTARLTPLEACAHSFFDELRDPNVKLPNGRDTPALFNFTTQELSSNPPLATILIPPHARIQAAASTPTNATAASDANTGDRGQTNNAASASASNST
Sequence of UniProt Q96EW2 (Q96EW2 whole entry, looked up): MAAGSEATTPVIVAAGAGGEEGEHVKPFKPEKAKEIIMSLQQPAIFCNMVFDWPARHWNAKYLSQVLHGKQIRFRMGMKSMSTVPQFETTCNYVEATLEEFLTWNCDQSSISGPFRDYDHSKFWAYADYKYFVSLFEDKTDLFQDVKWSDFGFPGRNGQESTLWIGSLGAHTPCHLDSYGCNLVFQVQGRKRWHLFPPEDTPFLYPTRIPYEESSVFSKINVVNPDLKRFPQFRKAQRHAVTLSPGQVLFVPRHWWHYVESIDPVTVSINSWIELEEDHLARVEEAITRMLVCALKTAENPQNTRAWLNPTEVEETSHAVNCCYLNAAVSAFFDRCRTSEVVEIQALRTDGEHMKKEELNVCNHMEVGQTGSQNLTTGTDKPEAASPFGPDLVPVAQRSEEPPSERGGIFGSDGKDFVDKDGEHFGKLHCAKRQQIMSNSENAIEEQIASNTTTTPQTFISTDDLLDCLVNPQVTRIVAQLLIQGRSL
Sequence of UniProt P17096 (P17096 whole entry, looked up): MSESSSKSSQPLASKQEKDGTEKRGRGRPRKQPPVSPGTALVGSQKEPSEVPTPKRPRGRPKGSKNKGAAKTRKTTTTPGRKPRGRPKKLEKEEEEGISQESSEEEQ

Compound in the first assay: C1=CC=C(C=C1)[C@H](COC2=CC3=C(C=C2)NC(=O)N3)NC(=O)C4=CC=CN(C4=O)CC5=CC(=C(C=C5)F)F
Briefly: log2 fold change, soluble protein after heating vs DMSO (PISA); higher = thermal stabilisation; K562 lysate, 10 uM; active = over 0.2 and 3.5 SD of the protein, either way, in both replicates (recomputed). In outline:
(§1)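 K562 pellets were dounce-homogenised in PBS pH 7.4 containing 1 mM MgCl2, and the crude extract, at 1 mg/mL protein, was exposed to 10 μM compound for 30 min. Aliquots were heated for 3 min across 48°C-58°C, pooled, brought to 0.5% NP-40 at 4°C and spun at 21,000xg for 90 min, with the supernatant taken as soluble protein. TMTpro 16plex LC-MS/MS with equalised channel sums quantified that protein. Values are log-two fold changes in thermal stability relative to solvent controls, taken from duplicates.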
Regarding GIPC3 (UniProt Q8TF64), the log2 fold change is -0.002.

With HTT (UniProt P42858), the log2 fold change was 0.039.

For the target H3-3A (UniProt P84243), the log2 fold change was 0.059.

Turning to ITPKA (UniProt P23677), the log2 fold change is -0.022.

For HDAC2 (UniProt Q92769), the log2 fold change was 0.004.

Turning to HSPBAP1 (UniProt Q96EW2), the log2 fold change is 0.069.

Take GSK3B isoform 2 (UniProt P49841): the log2 fold change was 0.036.

As for GTF3C3 (UniProt Q9Y5Q9), the log2 fold change was -0.018.

Turning to HOMER3 (UniProt Q9NSC5), the log2 fold change is 0.072.

With HDAC10 (UniProt Q969S8), the log2 fold change is -0.076.

For HNRNPUL2 (UniProt Q1KMD3), the log2 fold change is 0.011.

In the case of HS1BP3 (UniProt Q53T59), the log2 fold change was 0.018.

Consider JAK3 (UniProt P52333), for which the log2 fold change is 0.031.

HMGB1 (UniProt P09429): the log2 fold change was 0.053.

On to HSPA8 (UniProt E9PN89), for which the log2 fold change was 0.003.

Regarding HIST2H2AA3 (UniProt Q6FI13), the log2 fold change was 0.017.

Take HNRNPAB isoform 3 (UniProt Q99729): the log2 fold change was -0.015.

For the target HNRNPUL1 (UniProt M0R247), the log2 fold change is 0.059.

In the case of ISL2 (UniProt Q96A47), the log2 fold change is 0.038.

As for IGFBP4 (UniProt P22692), the log2 fold change was 0.135.

Regarding GNB4 (UniProt Q9HAV0), the log2 fold change was 0.162.

In the case of IRS2 (UniProt Q9Y4H2), the log2 fold change was -0.091.

With GYPA, A0A2R8Y7F9, the log2 fold change is -0.088.

Compound in another assay: CC1=C(SC2=C1C(=N[C@H](C3=NN=C(N32)C)CC(=O)N)C4=CC=C(C=C4)Cl)C
The assay is described as above. In outline: as §1
GIPC3 (UniProt Q8TF64): the log2 fold change was 0.042.

Turning to HTT (UniProt P42858), the log2 fold change is -0.088.

For the target H3-3A (UniProt P84243), the log2 fold change is 0.016.

For ITPKA (UniProt P23677), the log2 fold change was 0.006.

On to HDAC2 (UniProt Q92769), for which the log2 fold change was 0.002.

HSPBAP1 (UniProt Q96EW2): the log2 fold change is -0.022.

GSK3B isoform 2 (UniProt P49841): the log2 fold change was -0.003.

For the target GTF3C3 (UniProt Q9Y5Q9), the log2 fold change was -0.019.

Take HOMER3 (UniProt Q9NSC5): the log2 fold change was -0.276.

With HDAC10 (UniProt Q969S8), the log2 fold change was 0.115.

For the target HNRNPUL2 (UniProt Q1KMD3), the log2 fold change was 0.016.

Take HS1BP3 (UniProt Q53T59): the log2 fold change was -0.03.

On to JAK3 (UniProt P52333), for which the log2 fold change was -0.051.

As for HMGB1 (UniProt P09429), the log2 fold change was -0.048.

Consider HSPA8 (UniProt E9PN89), for which the log2 fold change was 0.044.

On to HIST2H2AA3 (UniProt Q6FI13), for which the log2 fold change was 0.

HNRNPAB isoform 3 (UniProt Q99729): the log2 fold change is 0.023.

As for HNRNPUL1 (UniProt M0R247), the log2 fold change is -0.014.

As to ISL2 (UniProt Q96A47), the log2 fold change was 0.058.

For the target IGFBP4 (UniProt P22692), the log2 fold change was -0.099.

In the case of GNB4 (UniProt Q9HAV0), the log2 fold change was -0.074.

Take IRS2 (UniProt Q9Y4H2): the log2 fold change is 0.246.

Take GYPA, A0A2R8Y7F9: the log2 fold change was -0.151.

Compound in the next assay: CC1=C2C(=CC=C1)N=C(N(C2=O)C3=CC=CC=C3C)CN4C=NC5=C(N=CN=C54)N
Described as above. In outline:
as §1
Regarding GORASP1 (UniProt Q9BQQ3), the log2 fold change was -0.049.

For the target HTT (UniProt P42858), the log2 fold change was 0.064.

Consider HNRNPM (UniProt M0R019), for which the log2 fold change was -0.116.

Take HECW2 (UniProt Q9P2P5): the log2 fold change is -0.048.

For the target H3-3A (UniProt P84243), the log2 fold change was 0.024.

For the target ITPKA (UniProt P23677), the log2 fold change was -0.017.

As for HDAC2 (UniProt Q92769), the log2 fold change was -0.017.

Turning to GSK3B isoform 2 (UniProt P49841), the log2 fold change was -0.042.

Regarding GTF3C3 (UniProt Q9Y5Q9), the log2 fold change was 0.03.

In the case of HDAC10 (UniProt Q969S8), the log2 fold change was 0.21.

Consider HNRNPUL2 (UniProt Q1KMD3), for which the log2 fold change is 0.015.

For HS1BP3 (UniProt Q53T59), the log2 fold change was -0.073.

JAK3 (UniProt P52333): the log2 fold change was -0.129.

Consider HMGB1 (UniProt P09429), for which the log2 fold change was 0.032.

As for GTPBP6 (UniProt O43824), the log2 fold change is 0.385.

ITGB1BP2 (UniProt Q9UKP3): the log2 fold change was 0.116.

On to GPN2 (UniProt Q9H9Y4), for which the log2 fold change was 0.07.

Consider HIST2H2AA3 (UniProt Q6FI13), for which the log2 fold change was -0.111.

As for HNRNPAB isoform 3 (UniProt Q99729), the log2 fold change was -0.025.

IPP (UniProt Q9Y573): the log2 fold change was -0.009.

For KATNBL1 (UniProt Q9H079), the log2 fold change was -0.111.

With HYDIN (UniProt Q4G0P3), the log2 fold change was -0.069.

Compound in another assay: Cc1sc2c(c1C)C(c1ccc(Cl)cc1)=N[C@@H](CC(=O)OC(C)(C)C)c1nnc(C)n1-2
The description is as above. In outline:
as §1
Regarding GIPC3 (UniProt Q8TF64), the log2 fold change is 0.013.

In the case of GORASP1 (UniProt Q9BQQ3), the log2 fold change is -0.031.

For the target HTT (UniProt P42858), the log2 fold change was 0.066.

For the target HECW2 (UniProt Q9P2P5), the log2 fold change is -0.093.

In the case of ITPKA (UniProt P23677), the log2 fold change is -0.012.

Take HDAC2 (UniProt Q92769): the log2 fold change was 0.02.

HSPBAP1 (UniProt Q96EW2): the log2 fold change is 0.065.

As to GSK3B isoform 2 (UniProt P49841), the log2 fold change is 0.029.

Regarding GTF3C3 (UniProt Q9Y5Q9), the log2 fold change was -0.052.

With HDAC10 (UniProt Q969S8), the log2 fold change is 0.197.

Turning to HNRNPUL2 (UniProt Q1KMD3), the log2 fold change was 0.007.

Regarding HS1BP3 (UniProt Q53T59), the log2 fold change is 0.004.

For the target HMGB1 (UniProt P09429), the log2 fold change was 0.056.

Take HSPA8 (UniProt E9PN89): the log2 fold change is -0.219.

On to GPLD1 (UniProt P80108), for which the log2 fold change is 0.209.

Consider GTPBP6 (UniProt O43824), for which the log2 fold change is -0.439.

In the case of ITGB1BP2 (UniProt Q9UKP3), the log2 fold change is 0.083.

Turning to GPN2 (UniProt Q9H9Y4), the log2 fold change is 0.057.

For the target HIST2H2AA3 (UniProt Q6FI13), the log2 fold change was 0.268.

Consider HNRNPAB isoform 3 (UniProt Q99729), for which the log2 fold change is 0.01.

Regarding ISL2 (UniProt Q96A47), the log2 fold change is -0.063.

For the target IGFBP4 (UniProt P22692), the log2 fold change was -0.032.

Regarding GNB4 (UniProt Q9HAV0), the log2 fold change was 0.031.

As for ITPRIP (UniProt Q8IWB1), the log2 fold change was 0.054.

For IRS2 (UniProt Q9Y4H2), the log2 fold change was -0.129.

Turning to HMGA1 isoform 2 (UniProt P17096), the log2 fold change was 0.055.

Take ITPR2 (UniProt Q14571): the log2 fold change is -0.171.

For IPP (UniProt Q9Y573), the log2 fold change is -0.099.

As to KATNBL1 (UniProt Q9H079), the log2 fold change is -0.012.

For HYDIN (UniProt Q4G0P3), the log2 fold change was -0.078.

The values above are taken from the supplement of paper PMC10849652.
